The campaign covered roughly 5,500 compounds. About 2,000 (36%) were called active. Roughly 18% stayed inconclusive and do not appear here. Cut-off read from the data, not from the text of the source: active = normalized growth mostly below about 0.91 (no sharp cut-off); inconclusive = no clear call, values can overlap the other calls; inactive = mostly above about 0.92. Some of the results follow.
Assay: chemical genetic growth profiling, strain panel (AID 1159580);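 note: tested at 20 µM; growth read once vehicle control cultures reached saturation at 30 °C; 1 = growth at the plate median or of vehicle wells; lower values mean less growth of the strain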
Settings: growth OD
[1] = S. cerevisiae deletion strains, locus YDL101C, strain DUN1, stronger effect = lower value
[2] = S. cerevisiae deletion strains, locus YHR030C, strain SLT2, stronger effect = lower value
[3] = S. cerevisiae deletion strains, locus YAL013W, strain DEP1, stronger effect = lower value
[4] = S. cerevisiae deletion strains, locus YBR229C, strain ROT2, stronger effect = lower value
[5] = S. cerevisiae deletion strains, locus YCL061C, strain MRC1, stronger effect = lower value
[6] = S. cerevisiae deletion strains, locus YDL134C, strain PPH21, stronger effect = lower value
[7] = S. cerevisiae deletion strains, locus YDR150W, strain NUM1, stronger effect = lower value
[8] = S. cerevisiae deletion strains, locus YEL061C, strain CIN8, stronger effect = lower value
[9] = S. cerevisiae deletion strains, locus YGR078C, strain PAC10, stronger effect = lower value
[10] = S. cerevisiae deletion strains, locus YHR087W, strain rtc3, stronger effect = lower value
[11] = S. cerevisiae deletion strains, locus YJR043C, strain POL32, stronger effect = lower value
[12] = S. cerevisiae deletion strains, locus YJR075W, strain HOC1, stronger effect = lower value
[13] = S. cerevisiae deletion strains, locus YLR039C, strain RIC1, stronger effect = lower value
[14] = S. cerevisiae deletion strains, locus YLR058C, strain SHM2 (second series), stronger effect = lower value
[15] = S. cerevisiae deletion strains, locus YLR085C, strain ARP6, stronger effect = lower value
[16] = S. cerevisiae deletion strains, locus YLR262C, strain YPT6, stronger effect = lower value
[17] = S. cerevisiae deletion strains, locus YML094W, strain GIM5, stronger effect = lower value
[18] = S. cerevisiae deletion strains, locus YMR219W, strain ESC1, stronger effect = lower value
[19] = S. cerevisiae deletion strains, locus YMR263W, strain SAP30, stronger effect = lower value
[20] = S. cerevisiae deletion strains, locus YNL153C, strain GIM3, stronger effect = lower value
[21] = S. cerevisiae deletion strains, locus YNL298W, strain CLA4 (second series), stronger effect = lower value
[22] = S. cerevisiae deletion strains, locus YNL322C, strain KRE1, stronger effect = lower value
[23] = S. cerevisiae deletion strains, locus YNR030W, strain Alg12, stronger effect = lower value
[24] = S. cerevisiae deletion strains, locus YOL006C, strain TOP1, stronger effect = lower value
[25] = S. cerevisiae deletion strains, locus YPL055C, strain LGE1, stronger effect = lower value
[26] = S. cerevisiae deletion strains, locus YPL241C, strain CIN2, stronger effect = lower value
[27] = S. cerevisiae deletion strains, locus YPR135W, strain CTF4, stronger effect = lower value

Measured: normalized growth

Clc1ccc(-c2csc(Nc3ccccc3)n2)s1
inactive: S. cerevisiae deletion strains, locus YAR019C, strain CDC15, stronger effect = lower value 0.933 | S. cerevisiae deletion strains, locus YBL105C, strain PKC1, stronger effect = lower value 0.933 | S. cerevisiae deletion strains, locus YBR135W, strain CKS1, stronger effect = lower value 0.929 | S. cerevisiae deletion strains, locus YBR136W, strain MEC1, stronger effect = lower value 0.923 | S. cerevisiae deletion strains, locus YBR160W, strain CDC28, stronger effect = lower value 0.925 | S. cerevisiae deletion strains, locus YDL017W, strain CDC7, stronger effect = lower value 0.928 | S. cerevisiae deletion strains, locus YDL028C, strain MPS1, stronger effect = lower value 0.936 | [1] 0.943 | S. cerevisiae deletion strains, locus YDL108W, strain KIN28, stronger effect = lower value 0.926 | S. cerevisiae deletion strains, locus YDL132W, strain cdc53, stronger effect = lower value 0.94 | S. cerevisiae deletion strains, locus YDR052C, strain DBF4, stronger effect = lower value 0.933 | S. cerevisiae deletion strains, locus YDR054C, strain cdc34, stronger effect = lower value 0.907 | S. cerevisiae deletion strains, locus YDR226W, strain ADK1, stronger effect = lower value 0.936 | S. cerevisiae deletion strains, locus YFL009W, strain cdc4, stronger effect = lower value 0.929 | S. cerevisiae deletion strains, locus YFL029C, strain CAK1, stronger effect = lower value 0.923 | S. cerevisiae deletion strains, locus YFR003C, strain YPI1, stronger effect = lower value 0.933 | S. cerevisiae deletion strains, locus YFR028C, strain CDC14, stronger effect = lower value 0.926 | S. cerevisiae deletion strains, locus YIL147C, strain SLN1, stronger effect = lower value 0.932 | S. cerevisiae deletion strains, locus YJR016C, strain ILV3, stronger effect = lower value 0.925 | S. cerevisiae deletion strains, locus YKL193C, strain SDS22, stronger effect = lower value 0.921 | S. cerevisiae deletion strains, locus YMR001C, strain CDC5, stronger effect = lower value 0.925 | S. cerevisiae deletion strains, locus YMR277W, strain FCP1, stronger effect = lower value 0.921 | S. cerevisiae deletion strains, locus YNL006W, strain LST8, stronger effect = lower value 0.932 | S. cerevisiae deletion strains, locus YNL161W, strain CBK1, stronger effect = lower value 0.923 | S. cerevisiae deletion strains, locus YNL207W, strain RIO2, stronger effect = lower value 0.915 | S. cerevisiae deletion strains, locus YNL222W, strain SSU72, stronger effect = lower value 0.931 | S. cerevisiae deletion strains, locus YOL078W, strain AVO1, stronger effect = lower value 0.926 | S. cerevisiae deletion strains, locus YOR329C, strain SCD5, stronger effect = lower value 0.922 | S. cerevisiae deletion strains, locus YPL209C, strain IPL1, stronger effect = lower value 0.915 | S. cerevisiae deletion strains, locus YPR025C, strain CCL1, stronger effect = lower value 0.926 | S. cerevisiae deletion strains, locus YPR106W, strain ISR1, stronger effect = lower value 0.906 | S. cerevisiae deletion strains, locus YPR111W, strain DBF20, stronger effect = lower value 0.917 | S. cerevisiae deletion strains, strain NNK1, stronger effect = lower value 0.916 | S. cerevisiae deletion strains, strain TSCII, stronger effect = lower value 0.92
active: S. cerevisiae deletion strains, locus YDL214C, strain PRR2, stronger effect = lower value 0.382 | S. cerevisiae deletion strains, locus YDR477W, strain SNF1, stronger effect = lower value 0.24 | S. cerevisiae deletion strains, locus YER123W, strain YCK3, stronger effect = lower value 0.354 | S. cerevisiae deletion strains, locus YER133W, strain GLC7, stronger effect = lower value 0.363 | S. cerevisiae deletion strains, locus YFR019W, strain FAB1, stronger effect = lower value 0.593 | S. cerevisiae deletion strains, locus YGR040W, strain KSS1, stronger effect = lower value 0.311 | S. cerevisiae deletion strains, locus YGR052W, strain FMP48, stronger effect = lower value 0.203 | S. cerevisiae deletion strains, locus YGR092W, strain DBF2, stronger effect = lower value 0.33 | [2] 0.146 | S. cerevisiae deletion strains, locus YHR079C, strain IRE1, stronger effect = lower value 0.452 | S. cerevisiae deletion strains, locus YHR082C, strain KSP1, stronger effect = lower value 0.23 | S. cerevisiae deletion strains, locus YHR205W, strain SCH9, stronger effect = lower value 0.273 | S. cerevisiae deletion strains, locus YJL095W, strain BCK1, stronger effect = lower value 0.224 | S. cerevisiae deletion strains, locus YJL157C, strain FAR1, stronger effect = lower value 0.434 | S. cerevisiae deletion strains, locus YJR066W, strain TOR1 (second series), stronger effect = lower value 0.471 | S. cerevisiae deletion strains, locus YJR066W, strain TOR1, stronger effect = lower value 0.276 | S. cerevisiae deletion strains, locus YKL048C, strain ELM1, stronger effect = lower value 0.771 | S. cerevisiae deletion strains, locus YKL067W, strain YNK1, stronger effect = lower value 0.521 | S. cerevisiae deletion strains, locus YKL101W, strain HSL1, stronger effect = lower value 0.451 | S. cerevisiae deletion strains, locus YKL203C, strain TOR2, stronger effect = lower value 0.385 | S. cerevisiae deletion strains, locus YLR113W, strain HOG1, stronger effect = lower value 0.216 | S. cerevisiae deletion strains, locus YLR133W, strain CKI1, stronger effect = lower value 0.39 | S. cerevisiae deletion strains, locus YLR403W, strain SFP1, stronger effect = lower value 0.332 | S. cerevisiae deletion strains, locus YML070W, strain DAK1, stronger effect = lower value 0.408 | S. cerevisiae deletion strains, locus YMR205C, strain PFK2 (second series), stronger effect = lower value 0.578 | S. cerevisiae deletion strains, locus YNL020C, strain ARK1, stronger effect = lower value 0.419 | S. cerevisiae deletion strains, locus YNL183C, strain NPR1, stronger effect = lower value 0.148 | S. cerevisiae deletion strains, locus YNL307C, strain MCK1 (second series), stronger effect = lower value 0.28 | S. cerevisiae deletion strains, locus YOL136C, strain PFK27, stronger effect = lower value 0.453 | S. cerevisiae deletion strains, locus YOR061W, strain CKA2, stronger effect = lower value 0.414 | S. cerevisiae deletion strains, locus YOR119C, strain RIO1, stronger effect = lower value 0.409 | S. cerevisiae deletion strains, locus YOR231W, strain MKK1, stronger effect = lower value 0.435 | S. cerevisiae deletion strains, locus YPL031C, strain PHO85, stronger effect = lower value 0.295 | S. cerevisiae deletion strains, locus YPL153C, strain RAD53, stronger effect = lower value 0.438 | S. cerevisiae deletion strains, locus YPL204W, strain HRR25, stronger effect = lower value 0.435 | S. cerevisiae deletion strains, locus YPL256C, strain CLN2, stronger effect = lower value 0.289

Clc1cccc(-c2csc(Nc3cccnc3)n2)c1
inactive: [3] 0.935 | [4] 0.998 | [5] 0.957 | [1] 1.04 | [6] 0.997 | [7] 0.954 | [8] 0.993 | [9] 0.979 | S. cerevisiae deletion strains, locus YGR229C, strain SMI1, stronger effect = lower value 1 | [2] 0.729 | [10] 0.974 | S. cerevisiae deletion strains, locus YJL187C, strain SWE1, stronger effect = lower value 0.957 | [11] 0.921 | [12] 0.978 | [13] 0.951 | [14] 0.99 | [15] 0.839 | [16] 1 | [17] 0.971 | [18] 0.992 | [19] 0.914 | [20] 0.971 | [21] 0.881 | [22] 1 | [23] 0.968 | [24] 0.979 | [25] 0.839 | [26] 0.915 | [27] 0.884 | S. cerevisiae strains, strain wild type, stronger effect = lower value 0.997

Clc1ccc(-c2csc(-c3ccno3)n2)s1
active: [6] 0.565 | [8] 0.89 | [2] 0.484 | [13] 0.57 | [14] 0.932 | [15] 0.644 | [16] 0.777 | [18] 0.937 | [24] 0.655 | [26] 0.81
inactive: [3] 0.942 | [4] 0.958 | [5] 0.985 | [1] 0.915 | [7] 1.01 | [9] 0.96 | [10] 0.954 | [11] 1.01 | [12] 0.929 | [17] 0.868 | [19] 0.952 | S. cerevisiae deletion strains, locus YMR307W, strain GAS1, stronger effect = lower value 0.702 | S. cerevisiae deletion strains, locus YNL128W, strain TEP1, stronger effect = lower value 0.939 | [20] 1 | [21] 0.899 | [22] 0.97 | [23] 0.9 | [25] 0.851 | [27] 0.741

From PubChem BioAssay AID1159580 (chemical genetic matrix, 2015)
